D3 antag: D3 dopamine receptor (human) antagonism. P35462. D3R cells, DiscoveRx beta-arrestin luminescence, antagonist mode; active compounds read low. max response, negative = inhibition, %. 360,000 compounds, 2.5% hits; in the data active = max response below about -50%; note: % is set by controls: 0 for no effect and ±100 for the full control effect
Target sequence (P35462 whole entry, looked up): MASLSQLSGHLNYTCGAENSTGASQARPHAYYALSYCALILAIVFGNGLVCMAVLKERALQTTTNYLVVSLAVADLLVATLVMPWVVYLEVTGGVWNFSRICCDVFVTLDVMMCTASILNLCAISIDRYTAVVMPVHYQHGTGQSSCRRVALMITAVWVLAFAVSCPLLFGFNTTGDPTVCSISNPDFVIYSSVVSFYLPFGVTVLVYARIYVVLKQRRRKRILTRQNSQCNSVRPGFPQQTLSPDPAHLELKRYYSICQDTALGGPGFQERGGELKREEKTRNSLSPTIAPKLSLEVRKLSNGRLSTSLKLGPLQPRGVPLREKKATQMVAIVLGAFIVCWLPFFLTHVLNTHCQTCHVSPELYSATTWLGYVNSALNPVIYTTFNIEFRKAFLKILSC
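Cells plated overnight at 1500 cells/well, then exposed to library compounds with dopamine controls for 90 minutes at 37 degrees C. DiscoveRx reagent added for 30–60 minutes at room temperature; luminescence read, quantitative HTS format.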
D3 ag: D3 dopamine receptor (human) agonism; max activation, %; P35462; D3R DiscoveRx beta-arrestin cells, luminescence, 90 min; 410,000 compounds, 0.58% hits; in the data active = max activation above about 30%; note: 0% is about no effect
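Cells at 1500/well, incubated overnight, then treated with pinned compounds (dopamine as control) for 90 min at 37 degrees C. DiscoveRx reagent added for 30 - 60 minutes at room temperature; luminescence read.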
B2AR arrestin: recruits beta-arrestin to the human beta2-adrenergic receptor; beta-arrestin recruitment to beta2AR, cell-based reporter; Potency, µM (top dose mostly 46.1 µM), without a hit: at the highest dose activation, hits mostly activators; 330,000 compounds, 0.02% hits; AID 492947; active = well fitted activation curve with a large enough effect;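 note: potency is the fitted concentration of half-maximal effect; 0% = DMSO controls and full agonism = EC100 isoproterenol or metaproterenol; nearly all actives have a fitted effect of over 65% in size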
Giardia kill: kills Giardia lamblia. Giardia lamblia trophozoite viability. activity change, % at 7.66 µM, hits read low. 340,000 compounds, 0.15% hits. AID 540267; in the data active = activity change below about -80%;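 note: parasites exposed to compound for two days anaerobically before the ATP read; % is set by controls: 0 for no effect and ±100 for the full control effect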
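Viability, read as ATP luminescence: trophozoites at 100 cells/well, compound added, 48 hrs anaerobic at 37 deg C, then 15-30 min room-temperature development before reading.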
Numbers without * were called inactive; ? = inconclusive; nt = no result given; ! = repeats disagree. Rows were chosen to be rich in hits. Some 2.8% of all compounds tested hit in one or more screens of this group.

SMILES | D3 antag | D3 ag | B2AR arrestin | Giardia kill
Cc1ccccc1C(=O)NC1CCN(C(=O)NCc2ccccc2)CC1 | 5 | 21 | 0% | -11
COC1[C@@H](O[C@@H]2O[C@H](C)[C@@H](O[C@H]3C[C@@](C)(O)[C@H](OC(=O)CC(C)C)[C@H](C)O3)[C@H](N(C)C)[C@H]2O)[C@@H](CC=O)C[C@@H](C)[C@@H](O)/C=C/C=C/C[C@@H](C)OC(=O)C[C@H]1OC(C)=O (stereo partly drawn) | nt | 6 | nt | nt
CCOc1ccc(-c2noc(CSc3nnc(Cc4ccccc4)n3-c3cccc(C)c3)n2)cc1 | nt | 1 | nt | nt
CC(C)N=C(N)/N=C(\N)Nc1ccc(Cl)cc1 | nt | 3 | nt | nt
O=C1C2CCCN2C(=O)N1CCCN1CCN(c2cccc(Br)c2)CC1 (stereo not drawn) | -78* | -19 | -1% | 2
O=C(NCCc1nc2ccccc2n1CCCOc1ccccc1Cl)C1CCCCC1 | nt | nt | nt | -12
CCN(CC)S(=O)(=O)c1ccc(Cl)c(C(=O)OC2CC(C)OC2=O)c1 (stereo not drawn) | 12 | 32* | -1% | -3
COc1ccc(C2=C(C)C(=O)N(Cc3ccc(C(=O)NCc4cccc(C)c4)cc3)S2(=O)=O)cc1 | nt | -7 | nt | nt
Cc1ccc(C(=O)CC(=O)c2ccccc2C)c(O)c1 | -50* | 11 | -1% | -6
COc1ccc(CN2CCC(C(=O)Nc3ccc(Oc4cccnc4)cc3)CC2)cc1 | -26 | -8 | 0% | 16
CCCN1CNc2c(c(=O)[nH]c(=S)n2CCc2ccccn2)C1 | nt | nt | nt | 5
CCc1nnc(NC(=O)CCC(=O)N2CCN(Cc3ccc(C)cc3C)CC2)s1 | 2 | -14 | 0% | -17
O=C(NCCN1CCN(c2ccccc2F)CC1)C1CC(=O)N(C2CCCC2)C1 (stereo not drawn) | -66* | -9 | 0% | 7
CC(=O)O[C@H]1C[C@@H]2CC[C@@H]3[C@H](CC[C@@]4(C)[C@H]3C[C@H](N3CC[N+](C)(C)CC3)[C@@H]4OC(C)=O)[C@@]2(C)C[C@@H]1N1CC[N+](C)(C)CC1 | nt | 12 | nt | nt
COc1ccc(/C=N/Nc2nc(NCc3ccco3)nc(Nc3ccc(OC)cc3)n2)cc1 | 9 | 0 | -1% | 14
Cc1cc(C)cc(NC(=O)c2ccc(CN3CCc4ccccc4C3)cc2)c1 | -67* | -11 | 0% | -7
Cc1cc(=O)n(CC(=O)NCCC(C)C)c2c1c(C)nn2C | nt | 9 | nt | nt
Cc1cc(NC(=O)c2cccc(S(=O)(=O)N3CCCCCC3)c2)n(-c2ccccn2)n1 | -55* | -7 | 0% | 6
Cc1ccc(OCCCSc2nc(-c3ccc(C(C)(C)C)cc3)nc3cc(=O)[nH]n23)cc1C | nt | 33* | nt | nt
Cc1ccc(S(=O)(=O)NCCCN2CCCC2)cc1 | -53* | -17 | 0% | 5
C[C@H](NC(=O)c1nc[nH]c1C(=O)N[C@H](C)c1ccccc1)C(=O)OC(C)(C)C | 9 | 16 | 0% | -6
O=C(O)[C@@H]1Cc2c([nH]c3ccccc23)C2CCC(=O)N21 (stereo partly drawn) | -2 | -6 | -1% | 3
CCC(C)(C)n1nnnc1C(c1cccc(C#N)c1)N1CCN(c2cc(C)ccc2C)CC1 (stereo not drawn) | -60* | -8 | -1% | -8
O=C(NCc1ccccc1Cl)c1ccc(NC(=O)N2CCSc3ncccc32)cc1 | nt | 5 | nt | nt
c1csc(Cc2nn3c(-c4n[nH]c5c4CCC5)nnc3s2)c1 | -61* | 0 | 0% | 19
SMILES | D3 antag | D3 ag | B2AR arrestin | Giardia kill
Cc1c(NC(=O)CSc2nnc(-c3cccc(Cl)c3)o2)c(=O)n(-c2ccccc2)n1C | -72* | -6 | 0% | 2
CCOC(=O)C(NC(=O)Nc1ccc(F)cc1)(OCC)C(F)(F)F (stereo not drawn) | -53* | -7 | -1% | -4
COc1ccc(Cl)cc1NC(=O)C/C(C)=N/NC(=O)c1ccc(O)cc1 | -16 | -9 | -1% | -20
COc1ncnc2c1sc1nc(-c3ccccc3)c3c(c12)CCCC3 | 9 | 37* | 0% | ?
Brc1ccc(CN2CCN(Cc3c[nH]c4ccccc34)CC2)cc1 | -64* | -41 | 0% | 9
Cc1nc2c(cc1N)nc(C)n2Cc1ccccc1 | -51* | -10 | -1% | -1
CCOc1ccc(NC(=O)CSC(N)=O)cc1 | -72* | -5 | -1% | -8
Cc1ccc2c(c1)[C@@H]1CN(C)CC[C@@H]1N2S(=O)(=O)c1ccc([N+](=O)[O-])cc1 | -107* | -14 | 0% | -7
